Rows were chosen to be rich in hits. Some 32% of all compounds tested hit in one or more screens of this group.
PostGolgi yeast: growth inhibition of a yeast mutant, post-Golgi transport screen | post-Golgi transport phenotypic cell assay | inhibition, % at 10 µM | actives 0.9% (n = 98,000) | AID 739;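 note: yeast cells grown in 1536-well plates; yeast grown about 18 h at 30C before absorbance read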
PostGolgi ctrl: yeast control strain growth, post-Golgi counter-screen; efflux-deficient yeast background strain, growth absorbance A615, 16 h; inhibition, % at 10 µM; actives 5% (n = 98,000)
CYP2C19 inhib: inhibitors of human CYP2C19; inhibition, % at 5 µM; AID 778; actives 21% (n = 96,000); P33261; CYP2C19 Supersomes, luciferin-H EGE luminescence, 30 min;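 active = CYP2C19 inhibition above a set limit at 5 µM in the primary screen, cut at about 50% in these data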;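 note: plate controls were negative control wells for no effect and 2.5 mM tranylcypromine positive control for full effect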
CYP2C9 activ: CYP2C9 (human) activation. P11712. recombinant CYP2C9, luciferin-H conversion, luminescence; active compounds read high; factor 1 = untreated enzyme, 0 = blocked. activation factor at 5 µM. actives 1.4% (n = 96,000). AID 1024;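 active = activation factor of 2 or more for CYP2C9 at a 5 µM dose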;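 note: 0 = sulfaphenazole-blocked wells and 1 = vehicle-only wells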
Target sequence (P11712 whole entry, looked up): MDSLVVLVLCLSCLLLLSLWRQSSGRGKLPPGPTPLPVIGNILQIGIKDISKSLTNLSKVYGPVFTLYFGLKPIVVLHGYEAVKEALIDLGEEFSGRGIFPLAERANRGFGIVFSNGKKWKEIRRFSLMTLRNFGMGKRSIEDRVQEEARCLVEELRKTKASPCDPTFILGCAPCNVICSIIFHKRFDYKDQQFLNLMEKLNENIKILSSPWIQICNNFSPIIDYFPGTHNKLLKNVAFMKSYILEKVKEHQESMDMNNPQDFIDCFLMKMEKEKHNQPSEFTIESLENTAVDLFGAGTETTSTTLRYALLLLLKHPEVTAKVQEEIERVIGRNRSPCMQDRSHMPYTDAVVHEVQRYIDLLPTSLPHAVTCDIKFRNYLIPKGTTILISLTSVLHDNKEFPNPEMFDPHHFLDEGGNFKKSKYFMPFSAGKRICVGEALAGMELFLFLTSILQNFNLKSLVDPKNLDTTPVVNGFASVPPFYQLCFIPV
CYP2C19 activ: increases human CYP2C19 enzyme activity. P33261. recombinant CYP2C19, luciferin-H EGE luminescence; active compounds read high; 0 = fully inhibited enzyme, 1 = untreated enzyme. activation factor at 5 µM. 96,000 tested, under 10 active;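 active = activation factor of at least 2 at 5 µM in the primary screen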;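 note: 0 = wells with 2.5 mM tranylcypromine and 1 = vehicle-only wells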
CYP2C9 inhib: inhibitors of human CYP2C9. P11712. CYP2C9 Supersomes, luciferin-H conversion, luminescence. inhibition, % at 5 µM. actives 20% (n = 96,000);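 active = blocking of liver enzyme CYP2C9 beyond about 50% at 5 µM, limit read from the data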
The depositor's hits bear a star; . = not tested or not shown. Cut-off read from the data, not from the text of the source, unless noted: active = inhibition above about 30%; inactive = the rest.

SMILES	PostGolgi yeast	PostGolgi ctrl	CYP2C19 inhib	CYP2C9 activ	CYP2C19 activ	CYP2C9 inhib
COc1ccccc1C1C(C(N)=O)=C(C)Nc2ncnn21 (configuration not stated)	12	10	-22	1.4	1.2	-38
Cc1cc(C)c(C(N)=O)c(NCCc2ccccc2)n1	-2	-1	56*	0.9	0.4	8
CCOC(=O)N1CCC(N2CCN(c3cc(C)ccc3C)CC2)CC1	3	1	8	1	0.9	1
Cn1nc(C(F)(F)F)c2cc(C(=O)Nc3ccc(Cl)cc3)sc21	-3	15	11	1.4	0.9	-44
CCCCn1c(N)c(Sc2ccc(Cl)cc2)c(=O)[nH]c1=O	-4	9	42	0.8	0.6	17
CC1(C)Cc2c(sc3c2c(=N)n(Cc2ccco2)c(=O)n3Cc2ccc(F)cc2)CO1	14	64*	10	0.8	0.9	24
O=C(O)C1CC=CCC1C(=O)Nc1cccc(C(=O)N2CCCCC2)c1 (configuration not stated)	9	2	-20	1.3	1.2	-27
CCOC(=O)c1cnc2ccc(C(=O)OC)cc2c1Nc1ccc2c(c1)OCCO2	1	5	27	0.5	0.7	54*
CCCCN(C)C(=O)CCC(=O)Nc1ccc2nc(N3CCOCC3)cc(C)c2c1	2	10	8	1	0.9	4
CCN(CC)S(=O)(=O)c1ccc2oc(SCC3CN=C(c4ccc(OC)cc4)S3)nc2c1 (configuration not stated)	-8	-1	47	0.2	0.5	79*
CN(Cc1ccccc1)S(=O)(=O)c1ccc(C(=O)Nc2nnc(C3CC3)o2)cc1	-7	20	22	0.1	0.8	85*
COc1cc(S(=O)(=O)NC2CCCC2)c(OC)cc1Cl	-6	30	99*	0.6	0	42
COc1ccc(NC(=O)CSc2nnc(CCC(=O)Nc3ccc(C)c(Cl)c3)n2C)cc1	-5	4	12	0.3	0.9	66*
CCN1CCN(Cc2nc3c(c(=O)n(C)c(=O)n3C)n2Cc2cccc3ccccc23)CC1	13	10	6	0.9	0.9	8
O=C(NCCC1=CCCCC1)NC1CCCCC1	-5	7	.	.	.	.
COc1cccc(NC(=O)Cn2c(=O)oc3ccccc32)c1	9	2	68*	0.6	0.3	38
CCOC(=O)C1CCN(C(=O)C2c3ccccc3C(=O)N(C)C2c2ccc(OC)cc2)CC1 (configuration not stated)	-5	-5	-2	1	1	-4
CCN(CC)c1ccc(/C=C(/C#N)c2nc3ccccc3[nH]2)c(OC(C)C)c1	2	11	48	0.3	0.5	74*
CC1=CC(C)(C)N(S(=O)(=O)c2ccc(F)cc2)c2ccc(C)cc21	-8	29	28	0.7	0.7	31
CCOC(=O)CN1C(=O)C(C)(C)Oc2ccc(C(=O)NC(C)(C)CC)cc21	7	8	-5	0.8	1.1	18
CCN(CC)C(=O)CSc1nnc(-c2cccs2)n1Cc1ccco1	-5	-2	-1	0.9	1	10
CCC(C)NC(=O)CC(NS(=O)(=O)c1ccc(Cl)cc1)c1ccco1 (configuration not stated)	15	4	75*	0.8	0.3	20
CC(C)NC(=O)C1CCN(C(=O)c2cc3sccc3n2Cc2ccc(F)cc2)CC1	-1	4	56*	0.3	0.4	72*
Cc1c(N2C(=O)C(C)SC23C(=O)Nc2ccccc23)c(=O)n(-c2ccccc2)n1C (configuration not stated)	1	4	-21	1.2	1.2	-20
Cn1nc(C(F)(F)F)c(/C=N/OC(=O)c2ccccc2)c1Sc1ccc(Cl)cc1	3	4	34	0.1	0.7	89*
SMILES	PostGolgi yeast	PostGolgi ctrl	CYP2C19 inhib	CYP2C9 activ	CYP2C19 activ	CYP2C9 inhib
N#Cc1cc(-c2ccccc2)oc1NC(=O)c1ccco1	-5	4	-9	0.7	1.1	32
Cc1c(CCO)c(=O)[nH]n1C(=O)c1ccc(F)cc1	-3	-8	28	0.3	0.7	74*
COc1ccc(C(=O)N(CN2CCCC2=O)c2cc(C)on2)cc1OC	21	-12	-3	1	1	0
O=C(NCC(c1cccs1)N1CCOCC1)c1ccco1 (configuration not stated)	-8	2	44	0.6	0.6	36
COc1cccc(C(C(=O)NC2CCCC2)N(C(=O)c2ccco2)C2CC2)c1OC (configuration not stated)	-2	2	9	1.1	0.9	-9
CN1C(=O)c2oc3ccc(Br)cc3c(=O)c2C1c1ccncc1 (configuration not stated)	.	.	18	0.6	0.8	44
C=CCOC(=O)C1=C(C)NC(SC)=C(C#N)C1c1ccc(OCC)cc1 (configuration not stated)	-8	-4	86*	0.1	0.1	93*
O=C(NC1CCS(=O)(=O)C1)Oc1ccc(Cl)cc1 (configuration not stated)	17	7	-9	1.1	1.1	-10
CC(=O)Nc1cccc(C(=O)NC(C)c2ccc(S(N)(=O)=O)cc2)c1 (configuration not stated)	22	-2	-6	0.9	1.1	7
CCNC(=O)NC1(C(=O)Nc2ccc3c(c2)OCCO3)CCCCC1	28	-2	0	1	1	3
Cc1cc2nncn2c(Cc2ccccc2)n1	20	9	26	0.9	0.7	6
CC1CCCCC1NS(=O)(=O)c1ccc(S(=O)(=O)NCc2ccncc2)cc1 (configuration not stated)	-4	-3	98*	0	0	100*
CCN1C(=O)C2(C(C#N)=C(N)Oc3n[nH]c(-c4ccccc4)c32)c2ccccc21 (configuration not stated)	-1	-11	2	0.9	1	13
CC(C)c1cc(NCC2CCCO2)n2c(nc3ccccc32)c1C#N (configuration not stated)	-6	4	0	0.3	1	73*
CCOc1c(Cl)cc(CNCC(C)C)cc1OC	-1	9	71*	1	0.3	1
CCCn1nc([N+](=O)[O-])c(C(C#N)c2nc3ccccc3s2)c(Cl)c1=O (configuration not stated)	100*	55*	5	0	1	99*
O=C(NCc1ccccc1)c1ccc2c(c1)C(=O)N(Cc1ccncc1)C2=O	1	11	71*	0.1	0.3	90*
O=C1CC(=C(c2ccccc2)c2ccccc2)C(=O)N1CCCCN1CCN(c2ccccc2)CC1	5	3	44	0.3	0.6	73*
CCOC(=O)c1nn(-c2ccc(Br)cc2)cc1C(=O)c1cccc2ccccc12	2	31*	28	1.2	0.7	-20
COC(=O)c1[nH]c2ccc(C)cc2c1NC(=O)Nc1ccc(OC)cc1	-11	0	54*	0.9	0.5	6
O=C(C1CCN(S(=O)(=O)c2cccc3nsnc23)CC1)N1CC=C(c2ccccc2)CC1	5	21	26	1.2	0.7	-24
CCc1ccc2oc(-c3cc(N)cc(C)c3O)nc2c1	-4	22	95*	0.1	0	94*
Cc1ccccc1-n1ncc2c([N+](=O)[O-])cc([N+](=O)[O-])cc21	14	16	.	.	.	.
CCOc1ccc(-n2cnnn2)cc1S(=O)(=O)Nc1c(C)cccc1C	-1	42*	12	0.6	0.9	36

Compound activity as filed in PubChem.
